High-throughput results (PubChem)
An excerpt weighted towards active compounds, which were near 21% of everything screened.
IL-1B inflam inh: inflammasome signaling inhibition, IL-1 beta readout. AID 743279. activity change, % at 57.5 µM. 360,000 compounds, 4.7% hits. THP-1 LPS/ATP IL-1B secretion, AlphaLISA, 16 h; hits give low values; in the data active means activity change below about -50%; inconclusive means mostly about -30% to -49%
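Secreted IL-1B measured by AlphaLISA bead assay after 16 h compound exposure of THP-1 cells; compounds (final up to 57.5 uM) added 1 h before LPS (250 ng/mL) and ATP (1.25 mM) stimulation; lower signal means less secretion.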
RORg inh: inhibitors of mouse ROR gamma transcriptional activity. P51450. Potency, µM (series often up to 53.6 µM), inactives show top-dose activity change, negative = inhibition, most hits filed as inhibitors. Drosophila S2 Gal4-RORgamma UAS-luciferase reporter, 20 h. 310,000 compounds, 5.4% hits; further: potency means the concentration at half of the fitted maximal effect; nearly all actives have a fitted effect of over 60% in size
Target sequence (P51450 whole entry, looked up, the tested form may be a part): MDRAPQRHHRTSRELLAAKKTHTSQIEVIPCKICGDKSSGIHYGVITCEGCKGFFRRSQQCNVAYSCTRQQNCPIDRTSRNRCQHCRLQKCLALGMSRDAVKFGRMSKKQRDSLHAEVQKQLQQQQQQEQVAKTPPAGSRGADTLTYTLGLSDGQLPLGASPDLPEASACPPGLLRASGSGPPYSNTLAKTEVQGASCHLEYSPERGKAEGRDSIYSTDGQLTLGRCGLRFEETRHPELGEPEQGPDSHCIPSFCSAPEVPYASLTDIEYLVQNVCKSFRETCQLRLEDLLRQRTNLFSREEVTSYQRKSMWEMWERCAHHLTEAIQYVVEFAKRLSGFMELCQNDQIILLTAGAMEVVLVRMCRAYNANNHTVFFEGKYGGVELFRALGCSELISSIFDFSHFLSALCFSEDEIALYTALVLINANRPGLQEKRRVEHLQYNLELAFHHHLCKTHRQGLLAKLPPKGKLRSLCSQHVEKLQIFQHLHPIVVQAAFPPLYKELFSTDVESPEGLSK
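Using a luciferase readout, inhibitors were identified by reduced reporter activity in Drosophila cells coexpressing a copper-inducible Gal4–ROR gamma fusion and UAS-driven Photinus luciferase, incubated 20 hr after 700 uM copper sulfate.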
DT40 TDP1 CPT: growth inhibition of DT40 Tdp1-/-;hTDP1 cells with camptothecin (screen for TDP1 inhibitors); Potency, µM (series often up to 46.2 µM), for the others: top-dose activity change, negative = growth inhibition, actives largely listed as inhibitors; chicken DT40 Tdp1-/-;hTDP1 cells + 20 nM CPT, ATP luminescence, 48 h; 420,000 compounds, 12% hits; further: potency means the concentration at half of the fitted maximal effect; nearly all actives have a fitted effect of over 55% in size
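Cell growth measured by CellTiter-Glo luminescence after a minimum 48 h, 37 C compound exposure with 20 nM CPT in Tdp1-knockout DT40 cells stably expressing hTDP1, seeded 400/well; qHTS titration format.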
VP16 counter: inhibits Gal4-VP16 luciferase reporter, ROR gamma counter-screen | Potency, µM (highest dose often 53.6 µM), for inactives: at the top dose activity, negative = inhibition, usual class: inhibitors | Drosophila S2 Gal4-VP16 UAS-luciferase, luminescence, 20 h | 310,000 compounds, 3.5% hits;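 further: Gal4-VP16 expression switched on by copper sulfate through the metallothionein promoter; potency means the concentration at half of the fitted maximal effect; nearly all actives have a fitted effect of over 50% in size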
ELG1 repair inh: inhibitors of ELG1-dependent DNA repair in HEK293T cells; HEK293T ELG1-luciferase reporter, luminescence, 16 h; DNA damage induced by 5-fluorouridine; Potency, µM (doses to about 46.1 µM), for the others: at the top dose activity change, negative = inhibition, usual class: inhibitors; 330,000 compounds, 2.3% hits; AID 504467; further: potency means the concentration at half of the fitted maximal effect; nearly all actives have a fitted effect of over 55% in size
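Overnight (16 hr) co-exposure of 2,000 cells/well to 5-fluorouridine and compound at 37 °C preceded detection. Luciferase was quantified via ONE-Glo luminescence; loss of signal denotes inhibition.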
TDP1 cell noCPT: qHTS for Inhibitors of human tyrosyl-DNA phosphodiesterase 1 (TDP1): qHTS in cells in absence of CPT; DT40 Tdp1-/- hTDP1 cells, no CPT, ATP luminescence, 48 h; Potency, µM (top dose mostly 46.2 µM), without a hit: at the top dose activity change, negative = growth inhibition, hits mostly inhibitors; 420,000 compounds, 15% hits; AID 686978, 2013; further: potency means the concentration at half of the fitted maximal effect; nearly all actives have a fitted effect of over 55% in size
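Stably hTDP1-transfected Tdp1-null chicken DT40 cells were treated with library compounds minus camptothecin and grown for at least 48 hr at 37 °C, after which cellular ATP was quantified by luminescence.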
* hit, by the source's call; [ ] = dose if it differs, or a comment. Unless noted, the call rests on the fitted dose curve; in most records, active means well fitted curve in the direction sought with a large enough effect; inconclusive means small, poorly fitted or top-dose-only effect, or another doubt; inactive means no such curve, though single readings can be large; an effect the other way counts as inactive or inconclusive. On the % scale 0 is the no-effect control and ±100 the full control effect.

`Cc1nc2c(-c3ccccc3)c(C)nn2c(C)c1CCC(=O)NCc1ccccc1Cl` gave DT40 TDP1 CPT -20.6% and TDP1 cell noCPT inconclusive.
For COC(=O)c1cn(C(=O)/C=C/c2ccc(OC)c(OC)c2)c2ccccc12 the results were IL-1B inflam inh -68.8*, RORg inh 23.6%, DT40 TDP1 CPT inconclusive, VP16 counter -0.3%, ELG1 repair inh -12.9% and TDP1 cell noCPT 16.4µM*.
For CSC(=Nc1ccccc1)N=C(SCc1ccccc1)N(C)C the results were IL-1B inflam inh -104.0*, DT40 TDP1 CPT 1.16µM* and TDP1 cell noCPT 1.3µM*.
Screening CCOC(=O)c1cc2c(c(-c3cccc(C#Cc4ccc(OC)c(OC)c4)c3)n1)[C@@H](CCO)N(S(=O)C(C)(C)C)C2 (stereo partly drawn) returned IL-1B inflam inh -28.3, DT40 TDP1 CPT inconclusive and TDP1 cell noCPT inconclusive.
Screening NC(=O)c1nsc(C(=O)N(c2ccc(Cl)cc2)C(C(=O)NCC2CCCO2)c2cccs2)c1N (stereo not drawn) returned IL-1B inflam inh -82.9*, RORg inh 15.5%, DT40 TDP1 CPT inconclusive, VP16 counter -10.4%, ELG1 repair inh -12.3% and TDP1 cell noCPT inconclusive.
Screening O=C(/C=C/c1ccc(Cl)cc1Cl)NC(=S)Nc1ccc(CN2CCOCC2)cc1 returned IL-1B inflam inh -14.1, RORg inh 3.55µM*, DT40 TDP1 CPT 16.4µM*, VP16 counter 4.47µM*, ELG1 repair inh -6.1% and TDP1 cell noCPT 13µM*.
`CC(C)CCn1c(=O)c2ccccc2n2c(CCl)nnc12` gave RORg inh inconclusive, DT40 TDP1 CPT inconclusive, VP16 counter -6.8%, ELG1 repair inh inconclusive and TDP1 cell noCPT 23.1µM*.
Cc1ccc(C(=O)C[n+]2cccc3cc(C)ccc32)cc1 was read as IL-1B inflam inh -7.8, RORg inh 11.8%, DT40 TDP1 CPT 11.6µM*, VP16 counter -12.9%, ELG1 repair inh inconclusive and TDP1 cell noCPT 14.6µM*.
For C1=C/C(=C2/C=Cc3ccccc32)c2ccccc2N1 the results were DT40 TDP1 CPT inconclusive and TDP1 cell noCPT -93.2%.
Screening CCOCC(=O)O returned RORg inh -8.8% and VP16 counter -2.5%.
Cc1ccc(Nc2nnc(SCC(=O)c3c(N)n(C4CC4)c(=O)[nH]c3=O)s2)cc1C was read as IL-1B inflam inh -5.2, DT40 TDP1 CPT 20.6µM*, ELG1 repair inh -22.4% and TDP1 cell noCPT inconclusive.
`COC(=O)C1=C(C)N(Cc2ccccc2)C(=NCCc2c[nH]c3ccccc23)N[C@H]1c1ccccc1` gave IL-1B inflam inh inconclusive, RORg inh inconclusive, DT40 TDP1 CPT inconclusive, VP16 counter -10.7%, ELG1 repair inh 16.4% and TDP1 cell noCPT 20.6µM*.
Screening CCc1nc2ccc(C(=O)Nc3ccc(C(=O)N(C)C)cc3)cn2c1N(C)CCCc1ccccc1 returned IL-1B inflam inh -9.7, DT40 TDP1 CPT inconclusive and TDP1 cell noCPT inconclusive.
Screening C=C(C)C(=O)OCC1CN2C(CCC(C)C2c2ccc(Br)cc2)C(=O)O1 (stereo not drawn) returned RORg inh 2.2%[10 µM] and VP16 counter -7.9%[10 µM].
Screening CCCc1nnc(NC(=O)c2cc(=O)c3cc(Cl)ccc3o2)s1 returned DT40 TDP1 CPT 1.3% and TDP1 cell noCPT 3.3%.
Screening CN(Cc1cn[nH]c1-c1ccc2c(c1)OCO2)C1CCOCC1 returned IL-1B inflam inh 4.3, RORg inh -0.2%, DT40 TDP1 CPT 17.3%, VP16 counter 6.7%, ELG1 repair inh 11.8% and TDP1 cell noCPT 4.4%.
For CCCc1cc(=O)[nH]c(SCc2nc(-c3ccccc3)no2)n1 the results were DT40 TDP1 CPT -14.9% and TDP1 cell noCPT -27.6%.
For CCOC(=O)C1CCCN(C(=O)C2CCN(Cc3nc(-c4ccc(Cl)cc4)oc3C)CC2)C1 (stereo not drawn) the results were IL-1B inflam inh -24.0, DT40 TDP1 CPT inconclusive and TDP1 cell noCPT 20.6µM*.
COc1ccc2c(ccc[n+]2CC(=O)c2ccccc2)c1 was read as IL-1B inflam inh 31.0, RORg inh -14.7%, DT40 TDP1 CPT inconclusive, VP16 counter -5.9%, ELG1 repair inh -11.5% and TDP1 cell noCPT 4.9%.
Screening CN(C)c1ncc2nc(-c3ccc(Cl)cc3)c(=O)n(CCC#N)c2n1 returned RORg inh -20.2%, DT40 TDP1 CPT 1.5%, VP16 counter 1.2% and TDP1 cell noCPT -1.6%.
Screening COc1cc2c(c(OC)c1OC)C(=O)C(=Cc1ccccc1)O2 returned IL-1B inflam inh -20.6, DT40 TDP1 CPT inconclusive and TDP1 cell noCPT inconclusive.
For COC(=O)c1cc(NC(=O)c2cc(-c3ccc(C(F)(F)F)cc3)oc2C(F)(F)F)ccc1N1CCOCC1 the results were IL-1B inflam inh -0.2, RORg inh 11.4%, DT40 TDP1 CPT inconclusive, VP16 counter -5.1%, ELG1 repair inh inconclusive and TDP1 cell noCPT 20.6µM*.
CCc1ccc(OCC(=O)Nc2ncn[nH]2)c(Br)c1 was read as DT40 TDP1 CPT -7.1% and TDP1 cell noCPT 0.4%.
`COc1cc(CN2CCCCCC2)cc(OC)c1O` gave IL-1B inflam inh -1.2, RORg inh -4.9%, DT40 TDP1 CPT -9.3%, VP16 counter 6.2%, ELG1 repair inh inconclusive and TDP1 cell noCPT 2.9%.
Screening O=C1C(Cl)=C(NS(=O)(=O)c2ccc([N+](=O)[O-])cc2)C(=O)c2ccccc21 returned IL-1B inflam inh -102.4*, RORg inh -28.7%, DT40 TDP1 CPT 10.3µM*, VP16 counter -13.1%, ELG1 repair inh 18.3µM* and TDP1 cell noCPT 8.2µM*.
